Assay results reported in PubChem BioAssay AID1878 (Sanford-Burnham Center for Chemical Genomics, 2009).
Screen size: about 1,000 compounds; about 200 (20%) were called active. The list is a sample of the results. Potency and affinity values are given separately. A number with no mark means an inactive call. Rule as the data show it: active = inhibition above about 55%; inactive = the rest.

The compounds below were run against Dual specificity protein phosphatase 3 (Homo sapiens) (UniProt P51452) (assay: VHR1 phosphatase inhibitors, biochemical (AID 1878)). Conditions: recombinant VHR phosphatase, fluorogenic substrate; at 13.3 µM; active compounds read high.
Sequence of Dual specificity protein phosphatase 3 (Homo sapiens) (P51452 whole entry, looked up): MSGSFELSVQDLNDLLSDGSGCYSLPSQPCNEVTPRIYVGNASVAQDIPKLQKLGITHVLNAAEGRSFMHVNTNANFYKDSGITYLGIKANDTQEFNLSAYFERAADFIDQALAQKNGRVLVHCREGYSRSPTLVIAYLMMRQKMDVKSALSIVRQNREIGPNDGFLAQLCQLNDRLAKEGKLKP
Compound `CCCCN(CCCNC(=O)c1ccc(CS(=O)(=O)c2c(Cl)cccc2Cl)o1)Cc1ccccc1` has an inhibition of -4.4%. For `CC1CCC(NCCNC(=O)c2ccco2)CC1` (centres undefined), the inhibition was -9.5%. In the case of `CCC1CCCCN1CCCNC(=O)CS(=O)Cc1nc(-c2ccc(OC)c(OC)c2)oc1C` (centres undefined), the inhibition is reported as 15.7%. For `O=S(=O)(c1ccccc1)N1CCn2c(nc3ccccc32)C1`, the inhibition was -0.8%. `CCOC(=O)C1=C(N)n2c(s/c(=C\c3ccncc3)c2=O)=C(C(=O)OCC)C1c1ccncc1` (centres undefined) gave an inhibition of 39.4%. For `O=C(Cn1c2ccccc2c(=O)c2ccccc21)N/N=C/c1cc([N+](=O)[O-])ccc1N1CCCCCC1`, the inhibition was 99.4% (active). Compound `COCCCNC(=O)c1ccc(CS(=O)(=O)c2ccccc2OC)o1` has an inhibition of -5.7%. With `CN1CCN(CCNC(=O)Cn2c(=O)c3cccn3c3ccc(F)cc32)CC1` the inhibition was -1%. `CCc1c(C)nc2c(-c3ccccc3)c(-c3ccccc3)[nH]n2c1=O` was tested, and the inhibition was 1.4%. `Cc1ccccc1CCN1CCCC(CN(C)C(=O)C(=O)c2ccco2)C1` (centres undefined) showed an inhibition of 9.9%. For `Cc1ccc(-c2nn3c(C)nnc3s2)cc1NC(=O)c1ccc(-c2ccc(Cl)cc2Cl)o1`, the inhibition was 99.7% (active). For `CCCCn1nc(NC(=O)CC(C)C)c2cc3cc(OC)ccc3nc21`, the inhibition was 2.1%. `COc1ccccc1CCNC(=O)CNC(=O)c1ccc2ccccc2c1` showed an inhibition of -4.1%. In the case of `CCC1CCCCN1C(=O)c1ccc(OC2CCN(C(=O)CCOC)CC2)cc1` (centres undefined), the inhibition is reported as -6.7%. Compound `CCc1nnc(NC(=O)COc2ccc3c(c2)OCO3)s1` has an inhibition of 5.7%. For `Cc1ccc(NC(=O)CN2C(=O)S/C(=C\c3ccc(-c4cccc(C(=O)O)c4C)o3)C2=O)cc1`, the inhibition was 97.5% (active). With `CCCn1c2ccccc2c2cnn(CC(=O)NCCCN3CCCC(C)C3)c(=O)c21` (centres undefined) the inhibition was -8.7%. With `Cc1ccccc1NC(=O)CN1C(=O)N/C(=C\c2ccccc2OCc2ccc(C(=O)O)cc2)C1=O` the inhibition was 84.1% (active). For `CC(C)(C)CN1CCC(Oc2cccc(C(=O)N3CCNC(=O)C3(C)C)c2)CC1`, the inhibition was 6.9%. Work on `CCn1c(=O)n(CC)c2cc(N3CCCC3)c(NC(=O)c3cccc(OC)c3)cc21` yielded an inhibition of 0.2%. `O=C(COc1ccccc1)NCCc1cnc[nH]1` showed an inhibition of -4.2%. Compound `COc1ccc(NC(=S)NCCCN2CCCC2=O)c(OC)c1` has an inhibition of 47.4%. Work on `Cc1ccc(F)c(CNC(=O)C2CCC(=O)N(Cc3ccccn3)C2)c1F` (centres undefined) yielded an inhibition of 1.1%. `O=C(N/N=C/c1ccc([N+](=O)[O-])o1)c1cc2c(ccc3ccccc32)o1` was tested, and the inhibition was 98.8% (active). `COc1ccc(/C=N/N=C2/NC(=O)C(CC(=O)O)S2)cc1OCc1ccc(Cl)cc1Cl` (centres undefined) was tested, and the inhibition was 95.9% (active). `COc1ccc(-c2nnc(SC(C)C(=O)NNC(=O)c3ccc(C)cc3)o2)cc1` (centres undefined) was tested, and the inhibition was -2.9%. `CCN1CCN(CCCNC(=O)CNC(=O)c2nn(-c3ccc(OC)cc3OC)c(=O)c3ccccc23)CC1` showed an inhibition of 38.3%. Work on `Cc1c(C)c2ccc(O[C@@H]3O[C@H](CO)[C@H](O)[C@H](O)[C@H]3O)c(C)c2oc1=O` yielded an inhibition of -3.5%. `OC(COC(c1ccc(F)cc1)c1ccc(F)cc1)CN1CCCC(C(F)(F)F)C1` (centres undefined) showed an inhibition of -7.4%. In the case of `Cc1cccc(NC(=O)CN2C(=O)S/C(=C\c3cccn3-c3cccc(C(=O)O)c3)C2=O)c1`, the inhibition is reported as 75.6% (active). `CCCc1cc(SCC(=O)Nc2c(C)n(C)n(-c3ccccc3)c2=O)n2c(nc3ccccc32)c1C#N` was tested, and the inhibition was 98.7% (active). `CC1CCN(CCNC(=O)C2CCCN(c3ncnc4c3nc3n4CCCCC3)C2)CC1` (centres undefined) showed an inhibition of 7.1%. `Cc1ccc(C)c(Nc2ccc3nonc3c2[N+](=O)[O-])c1` showed an inhibition of -8.6%. `O=C(O)CCSC1CC(=O)N(c2ccccc2)C1=O` (centres undefined) was tested, and the inhibition was 16.8%. `Cc1cc(O)c(C=Nc2ccc(N3CCOCC3)cc2)c(C)c1Cl` gave an inhibition of 0.1%. `CC1CC(C)CN(CCCNC(=O)c2ccc(CNS(=O)(=O)c3ccc(F)cc3)cc2)C1` (centres undefined) gave an inhibition of 2.4%. In the case of `CCOCCCNC(=O)c1cn(C)c2ccc(S(=O)(=O)N3CCCCC3)cc2c1=O`, the inhibition is reported as 12.7%. In the case of `Cn1c2ccccc2c(=O)c2ccc(C#Cc3ccccn3)cc21`, the inhibition is reported as 75.5% (active). For `COc1ccc(-c2cc3nc4ccccc4n3c(N)c2C#N)cc1`, the inhibition was 95.4% (active). `N#Cc1nc(-c2ccc(OCc3ccc(Cl)cc3)cc2)oc1N1CCC(C(N)=O)CC1` was tested, and the inhibition was 93.5% (active). For `O=C(COc1ccccc1)Nc1ccncc1Cl`, the inhibition was 8.7%. With `Cc1nc2cc(NC(=O)c3ccc(Cl)cc3)ccc2n1C` the inhibition was -9.5%. Work on `COC(=O)c1cc(S(=O)(=O)N2CCCCC2)c[nH]1` yielded an inhibition of 4.2%. With `O=C(O)CC1OCC=C2CN3CCC45c6ccccc6NC4C1C2CC35` (centres undefined) the inhibition was -2.6%. `Cc1ccc2nc(SCC(=O)NCc3ccc(F)cc3)[nH]c2c1` showed an inhibition of 19.1%. `COc1ccc(OC)c2c(C)cc(C)nc12` was tested, and the inhibition was -3.6%. Compound `CC1CCN(S(=O)(=O)c2ccc3c(c2)N(CC(=O)NCCCN2C(C)CCCC2C)C(=O)CO3)CC1` (centres undefined) has an inhibition of -11.5%. With `COc1ccccc1CN1CC(C(=O)NCc2ccc(C)c(F)c2)CCC1=O` (centres undefined) the inhibition was -6.8%. `CN(C(=O)CSc1cn(CC(=O)N2CCOCC2)c2ccccc12)c1ccccc1` was tested, and the inhibition was -6.1%. Work on `CN(Cc1ccccc1)C(=O)COC(=O)COc1ccc(C#N)cc1` yielded an inhibition of -2.2%. With `O=C(Nc1nnc(SCc2c(Cl)cccc2Cl)s1)c1ccc2ncsc2c1` the inhibition was 66.9% (active). Compound `O=C(NCCN1CCOCC1)C(=O)NCC1OCCCN1S(=O)(=O)c1ccc(F)cc1` (centres undefined) has an inhibition of -15.9%. `COc1ccc(OC)c(NC(=O)Cc2coc3ccc4ccccc4c23)c1` showed an inhibition of -4.5%. In the case of `CCN(CC)CCCNC(=O)c1oc2ccc3c(c2c1C)C(O)CC(C)(C)O3` (centres undefined), the inhibition is reported as -1.6%. With `COc1ccc(CCN(C)CC(O)COc2ccc(C(C)=O)cc2OC)cc1OC` (centres undefined) the inhibition was -11.9%. `O=C(O)c1ccc(NC(=S)NC(=O)C(c2ccccc2)c2ccccc2)cc1` gave an inhibition of -6.3%. In the case of `CCc1ccc2nc(NC(=O)c3ccc4c(=O)[nH]c(CN5CCOCC5)nc4c3)sc2c1`, the inhibition is reported as 66.5% (active). `O=C(NC1CCCCC1)c1cc(-c2ccccc2Cl)on1` showed an inhibition of 3.4%. Compound `CN(C)CCNC(=O)c1cccc(S(=O)(=O)Nc2ccc(F)cc2)c1` has an inhibition of -5.8%.
